This is part of a sample that, as a whole, favours compounds with a hit. Of some 83,000 tested, about 20% had one in any assay.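 Each cell line was grown in a 96-well plate and treated with one concentration of compound for 48 hours. Values below 10 were considered active.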 Unmarked numbers belong to inactive results. Activity calls are given as the source filed them.
Columns and labels:
Assay in all cases: NCI-60 one-dose screen, 48 h (100 = growth as untreated, 0 = no growth, -100 = all killed)
SK-MEL-2 melanoma = settings: 10 µM unless noted
EKVX NSCLC = settings: 10 µM unless noted
SN12C renal = settings: 10 µM unless noted
UO-31 renal = settings: 10 µM unless noted
ACHN renal = settings: 10 µM unless noted
A498 renal = settings: 10 µM
CCRF-CEM leukemia = settings: 10 µM unless noted
MOLT-4 leukemia = settings: 10 µM unless noted
SR leukemia = settings: 10 µM unless noted
RPMI-8226 leukemia = settings: 10 µM unless noted
OVCAR-5 ovarian = settings: 10 µM unless noted
OVCAR-4 ovarian = settings: 10 µM unless noted
SK-OV-3 ovarian = settings: 10 µM unless noted
IGROV1 ovarian = settings: 10 µM unless noted
OVCAR-3 ovarian = settings: 10 µM unless noted
HS 578T breast = settings: 10 µM unless noted
CAKI-1 renal = settings: 10 µM unless noted
HL-60(TB) leukemia = settings: 10 µM unless noted
OVCAR-8 ovarian = settings: 10 µM unless noted
TK-10 renal = settings: 10 µM unless noted

SMILES	growth (SK-MEL-2 melanoma)	growth (EKVX NSCLC)	growth (SN12C renal)	growth (UO-31 renal)	growth (ACHN renal)	growth (A498 renal)	growth (CCRF-CEM leukemia)	growth (MOLT-4 leukemia)	growth (SR leukemia)	growth (RPMI-8226 leukemia)	growth (OVCAR-5 ovarian)	growth (OVCAR-4 ovarian)	growth (SK-OV-3 ovarian)	growth (IGROV1 ovarian)	growth (OVCAR-3 ovarian)	growth (HS 578T breast)	growth (CAKI-1 renal) [%]	growth (HL-60(TB) leukemia)	growth (OVCAR-8 ovarian)	growth (TK-10 renal)
CC[C@@H]1[C@@H](C)O[C@@](O)([C@@H](C)[C@H](O)[C@H](C)[C@H]2OC(=O)/C=C/C=C/[C@H](C)[C@@H]([C@@H](C)[C@@H](O)[C@H](C)[C@@]3(O)C[C@@H](O[C@H]4C[C@@H](O)[C@H](O)C(C)O4)[C@H](CC)[C@@H](C)O3)OC(=O)/C=C/C=C/[C@@H]2C)C[C@H]1O[C@@H]1C[C@@H](O)[C@H](O)C(C)O1 (some centres not stated)	-92% (active)	-88.6% (active)	-75.1% (active)	-97% (active)	-96.8% (active)	-97.5% (active)	-61.5% (active)	-72.6% (active)	-49.1% (active)	-65.2% (active)	-88.7% (active)	-95.6% (active)	-96.5% (active)	-71.4% (active)	-98% (active)	-51.5% (active)	–	–	–	–
COC(=O)[C@@H](C)C[C@H](Cc1ccccc1)NC(=O)c1csc([C@@H](C[C@H](C(C)C)N(C)C(=O)C2(NC(=O)[C@H]3CCCCN3C)CCC2)OC(C)=O)n1	29.5%	31.7%	29.8%	43.3%	28.8%	-2.79% (active)	10% (active)	5.46% (active)	5.54% (active)	13.5%	24%	50%	–	23.2%	-6.95% (active)	13%	27.7	-51.8% (active)	27.2%	–
Clc1cccc(Cl)c1Cl	74.5%	95.7%	120%	85.3%	–	107%	96.4%	104%	92.7%	110%	97.8%	106%	104%	104%	94.2%	102%	–	99.6%	112%	86.8%
Cc1ccc(N2COOC3(OOC2)C2CC4CC(C2)CC3C4)cc1	104%	93%	106%	–	97.7%	88.4%	107%	79.3%	46.4%	102%	101%	–	101%	45.2%	102%	–	53.7	66.6%	99%	98.7%
COC(=O)[C@@H](C)C[C@H](Cc1ccccc1)NC(=O)c1csc([C@@H](C[C@H](C(C)C)N(C)C(=O)[C@@H](NC(=O)[C@H]2CCCN2C)C2CC2)OC(C)=O)n1	35.8%	31.1%	25.2%	48.2%	20.8%	-0.976% (active)	6.07% (active)	12.3%	11.2%	13.9%	46.8%	51.6%	25.7%	27.1%	-34.5% (active)	3.36% (active)	12.7	-36.8% (active)	33.4%	–
COC(=O)[C@H](Cc1ccccc1)NNC(=O)c1csc([C@@H](C[C@H](C(C)C)N(C)C(=O)[C@@H](NC(=O)[C@H]2CCCCN2C)C2CC2)OC(C)=O)n1	30.6%	29.9%	24.3%	42.8%	24.8%	-3.69% (active)	-2.7% (active)	7.86% (active)	5.77% (active)	7.38% (active)	32.5%	–	19.8%	27.4%	4.06% (active)	9.52% (active)	21.4	-55.4% (active)	24.1%	–
CO[C@H]1CC[C@@]2(C)C(=CC[C@@H]3[C@@H]2CC[C@]2(C)C(=O)C(=O)C[C@@H]32)C1	128%	108%	95.5%	–	102%	82.1%	95.3%	115%	107%	88.9%	–	113%	103%	120%	105%	–	93	141%	93.3%	117%
Brc1ccc2c(c1)c(-c1nc(-c3c[nH]c4ncccc34)cs1)cn2CCN1CCCCC1	82.7%	66.9%	80%	44.8%	–	–	50.8%	42%	16.2%	51.2%	109%	74.9%	103%	46.8%	85.1%	76.7%	–	66%	83.5%	81.5%
CCCCCCCCC(CO)NCCc1ccccc1 (configuration not stated)	96.3%	119%	99.4%	88.1%	–	95.2%	62%	60.5%	76.7%	80.4%	101%	108%	102%	105%	107%	106%	–	70.1%	81.1%	98.8%
Cc1ccc(C(Cc2ccccc2)NCCO)cc1 (configuration not stated)	54.7%	100%	102%	–	89.6%	97.9%	98.5%	88.2%	105%	–	55.4%	94.7%	75.8%	103%	100%	97.8%	98	91.4%	103%	88%
CNC(=O)Oc1ccc(C(C)(C)C)cc1OC(=O)NC	70.7%	82.1%	95.2%	94.9%	106%	–	96.6%	81.6%	87.9%	95.5%	108%	96.3%	88.4%	104%	102%	106%	–	–	–	98.2%
COC(=O)[C@@H](C)C[C@H](Cc1ccccc1)NC(=O)c1csc([C@@H](C[C@H](C(C)C)N(C)C(=O)[C@@H](NC(=O)[C@H]2CCCCN2C)C(C)C)OC(C)=O)n1	16.3%	29.6%	23.3%	42%	12.6%	-7.32% (active)	0.404% (active)	4.52% (active)	6.8% (active)	8.34% (active)	26.4%	44.6%	13.4%	25.7%	-24.4% (active)	-2.62% (active)	12.8	-47.8% (active)	22.7%	–
[Cl][Hg][c]1cc(Br)cc(Br)c1	41.3%	80%	24%	102%	–	75.4%	1.44% (active)	0.93% (active)	-16.6% (active)	23%	118%	48.5%	86.3%	16.5%	-7.88% (active)	30.3%	–	-27% (active)	70.4%	121%
C#Cc1ccc2c(c1)C(c1ccccc1)=NCC(=O)N2C	25.5%	50.2%	–	67.8%	52%	26.7%	48.9%	39.5%	38.3%	64.5%	–	90.9%	31.6%	–	9.19% (active)	56.4%	51.3	1.49% (active)	63.3%	66.1%
Cc1ccc(S(=O)(=O)F)cc1C(=O)O	105%	–	99.1%	91.9%	101%	132%	97.2%	99.6%	103%	100%	102%	110%	88.3%	102%	109%	–	93.9	104%	116%	107%
C=C1C[C@](OC)([C@H](O)C(=O)N[C@@H](OC)[C@@H]2C[C@@H](O)C(C)(C)[C@@H](C[C@@H](COC)OC)O2)O[C@H](C)[C@@H]1C	-64.8% (active)	-33.9% (active)	–	-61.7% (active)	-84.6% (active)	-87.1% (active)	-24.3% (active)	-51.7% (active)	-39.2% (active)	-72.5% (active)	-29.8% (active)	-38.4% (active)	-9.43% (active)	-66.8% (active)	-43.9% (active)	-46.2% (active)	–	-52% (active)	-20.8% (active)	-36% (active)

From PubChem BioAssay (NCI)
